Assay outcomes from PubChem.
Shown is part of a subset that was picked to be rich in hits.
NOMO-1 viab – STK33 inhibitor candidate reducing NOMO-1 cell viability; NOMO-1 AML viability, CellTiter-Glo luminescence, 72 h; inhibition, % (test concentration not listed); 7.5% of 37,000 active; AID 2330; in the data active = inhibition above about 80%
PD-1 reverse act – activators reversing PD-1 mediated T-cell inhibition; primary human CD4 T cells, PD-L1 beads, CellTiter-Glo 96 h; activation, % (test concentration not listed); 29,000 tested, under 10 active; AID 2316; call rule not given here
STK33 kin inh – human STK33 kinase inhibition | Q9BYT3 | 0.44% of 27,000 active | inhibition, % at 12.5 µM | ADP-Glo luminescence, MBP substrate | AID 2322; in the data active = inhibition above about 20%
Target sequence (Q9BYT3 whole entry, looked up): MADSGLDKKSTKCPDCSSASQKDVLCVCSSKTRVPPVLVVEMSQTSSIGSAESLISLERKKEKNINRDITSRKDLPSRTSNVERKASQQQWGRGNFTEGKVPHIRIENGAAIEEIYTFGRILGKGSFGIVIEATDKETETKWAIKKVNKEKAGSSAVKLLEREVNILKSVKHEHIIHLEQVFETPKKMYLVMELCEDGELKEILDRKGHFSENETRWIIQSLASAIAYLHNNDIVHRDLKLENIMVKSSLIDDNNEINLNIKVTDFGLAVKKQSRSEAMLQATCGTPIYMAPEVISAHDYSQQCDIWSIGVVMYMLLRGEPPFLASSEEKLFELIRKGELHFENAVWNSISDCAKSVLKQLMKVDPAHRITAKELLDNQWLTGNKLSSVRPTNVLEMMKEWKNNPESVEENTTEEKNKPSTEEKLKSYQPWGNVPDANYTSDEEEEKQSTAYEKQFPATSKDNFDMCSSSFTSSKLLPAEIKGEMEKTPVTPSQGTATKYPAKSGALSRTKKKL
Numbers stand for hits; - = inactive; ? = inconclusive; . = no result given.

SMILES	NOMO-1 viab	PD-1 reverse act	STK33 kin inh
Cc1cccc(NC(c2ccccc2)c2ccc3ccc(C)nc3c2O)n1 (centres undefined)	102	.	-
Cc1ccc2nc(NCCCO)[nH]c2c1	-	.	-
C[C@@H]1CN([C@H](C)CO)C(=O)Cc2cc(NC(=O)Nc3ccccc3)ccc2O[C@H]1CN(C)Cc1ccc(C(F)(F)F)cc1	118	-	-
O=C(Oc1ccc(C2SCCS2)cc1)c1ccccc1Cl	-	-	.
C=CCn1c(SCC(=O)c2ccccc2)nnc1-c1sc2nc(C)cc(C)c2c1N	-	-	.
O=c1[nH]nc(-c2ccccc2)c2ccccc12	-	-	-
COc1ccc(CN(C)C[C@@H]2OCCCC[C@@H](C)Oc3ccc(NS(=O)(=O)c4ccccc4)cc3C(=O)N([C@H](C)CO)C[C@@H]2C)cc1	-	.	-
c1ccc(N=c2scc(-c3cccs3)n2-c2ccccc2)cc1	-	-	.
CC(=O)Nc1ccccc1SCC(=O)Nc1ccc(C)cc1	-	-	-
C[C@H](CO)N1C[C@H](C)[C@H](CN(C)Cc2ccc(Cl)c(Cl)c2)Oc2ccc(NC(=O)Nc3ccccc3)cc2C1=O	113.4	-	.
COc1ccc(OC)c(S(=O)(=O)N2CCC(C(=O)Nc3cccc(SC)c3)CC2)c1	-	-	-
CC(=O)CCc1c(C)[nH]c2ccccc2c1=O	-	.	-
CSC1=N/C(=C\c2ccccc2C)C(=O)S1	-	-	.
Cc1cc(C)c(C(=O)N2Cc3ccccc3NC2=S)c(C)c1	-	-	.
COC(=O)Nc1nc2ccc(-c3n[nH]c(=O)c4ccccc34)cc2[nH]1	108	-	.
C[C@H](CO)N1C[C@H](C)[C@H](CN(C)Cc2ccc3c(c2)OCO3)Oc2ccc(NC(=O)Nc3cccc4ccccc34)cc2C1=O	98	.	.
Cn1c(SCC(=O)c2cccc([N+](=O)[O-])c2)nnc1-c1cc2ccccc2o1	-	-	-
O=c1[nH]c(-c2ccccc2)nnc1/C=C(\O)c1cccs1	-	-	.
COC(=O)c1cc(OC)c(OC)cc1NC(=O)COc1cc(C)c(Br)cc1C	-	-	-
CSC1=N/C(=C\c2ccc(Br)cc2)C(=O)S1	130.6	-	.
CC(C)(C)c1ccc(-c2nnc(SCC(=O)Nc3ccccc3)n2-c2ccccc2)cc1	113	-	-
COc1ccc(OC)c(NC(=O)Cn2cnc3sc(C)c(-c4ccc(Cl)cc4)c3c2=O)c1	-	.	-
C[C@H]1CN([C@@H](C)CO)C(=O)Cc2cc(NS(=O)(=O)c3ccc(F)cc3)ccc2O[C@H]1CN(C)Cc1ccc(Cl)c(Cl)c1	?	-	-
C[C@@H]1CCCCO[C@@H](CN(C)S(=O)(=O)c2ccc(Cl)cc2)[C@@H](C)CN([C@H](C)CO)C(=O)c2cc(NS(=O)(=O)c3cccs3)ccc2O1	-	-	-
O=C(CSc1ncnc2sc3c(c12)CCCCC3)NCc1ccco1	131	-	-
SMILES	NOMO-1 viab	PD-1 reverse act	STK33 kin inh
C[C@H]1CN([C@@H](C)CO)C(=O)Cc2cc(NC(=O)CCCCCC(=O)Nc3ccccc3N)ccc2O[C@@H]1CN(C)CC1CC1	-	-	.
Cc1sc(NC(=O)c2cc(-c3cccnc3)nc3ccccc23)c(C(=O)NC2CCCCC2)c1C	98	.	-
C[C@H]1CN([C@@H](C)CO)C(=O)Cc2cc(NS(=O)(=O)c3ccc(Cl)cc3)ccc2O[C@H]1CN(C)Cc1ccc(-c2ccccc2)cc1	111	-	.
Cc1c(/C=C/c2ccc(Cl)cc2Cl)c(=O)n(-c2ccccc2)n1C	-	-	.
OC1c2ccccc2-c2c3c(cc4c2C1NCC4)OCO3 (centres undefined)	-	-	-
NN/C(=N/S(=O)(=O)c1ccccc1)N1CCCC1	-	-	.
CC(C)C12CC1C(C)(O[C@@H]1O[C@H](CO)[C@@H](O)[C@H](O)[C@H]1O)CC2=O (some centres undefined)	.	.	-
C[C@@H]1CN([C@@H](C)CO)C(=O)Cc2cc(NC(=O)Nc3ccc4c(c3)OCO4)ccc2O[C@@H]1CN(C)Cc1ccc(Oc2ccccc2)cc1	107	-	-
CC(C)(C)NC(=O)c1ccc2c3c(onc13)-c1ccccc1C2=O	113.9	-	-
COc1cccc(C(Nc2cc(C)ccn2)c2ccc3ccc(C)nc3c2O)c1 (centres undefined)	97	-	-
C[C@@H]1CN([C@H](C)CO)C(=O)Cc2cc(N(C)C)ccc2O[C@@H]1CN(C)Cc1ccc(C(=O)Nc2ccccc2N)cc1	140	-	.
COc1ccc(C(Nc2ccccn2)c2ccc3ccc(C)nc3c2O)cc1C (centres undefined)	-	-	-
Cn1c(SCC(=O)Nc2ccc(Cl)c(Cl)c2)nnc1-c1ccc(Cl)c(Cl)c1	106	.	-
Cc1ccc(S(=O)(=O)Nc2cccc3c2O[C@@H](CN(C)C(=O)NC2CCCCC2)[C@@H](C)CN([C@@H](C)CO)C3=O)cc1	-	-	.
CCOc1ccc(C(Nc2cccc(C)n2)c2ccc3ccc(C)nc3c2O)cc1 (centres undefined)	106	-	-
C=C(C)[C@@H]1CC[C@]2(C(=O)O)CC[C@]3(C)[C@H](CC[C@@H]4[C@@]5(C)CC[C@H](O)C(C)(C)[C@@H]5CC[C@]43C)[C@@H]12	105	.	-
C[C@@H]1CN([C@H](C)CO)C(=O)c2cc(NC(=O)Nc3ccc(F)cc3)ccc2O[C@H]1CN(C)CC1CCCCC1	-	-	.
COc1ccc(OC)c(NS(=O)(=O)c2cccc3cccnc23)c1	-	-	-
COc1ccc2c(c1)c(=O)oc1cc(OCC(=O)Nc3cc(C)cc(C)c3)ccc12	94	.	-
COc1ccc([Si](C)(C)[C@@H]2[C@@H](CCn3cc([C@H](O)c4ccccc4)nn3)O[C@]3(C(=O)N(Cc4ccc(N5CCOC5=O)cc4)c4ccccc43)[C@H]2C)cc1	.	.	-
COc1ccc(NC(=O)Nc2ccc3c(c2)C(=O)N([C@H](C)CO)C[C@H](C)[C@@H](CN(C)Cc2ccc(Cl)c(Cl)c2)O3)cc1	-	-	.
C[C@@H]1O[C@@H](OC[C@H]2O[C@@H](Oc3ccc(O)cc3)[C@H](O)[C@@H](OC(=O)c3ccc(O)cc3)[C@@H]2O)[C@H](O)[C@H](O)[C@H]1O	-	-	-
O=S(=O)(c1ccc(Cl)cc1)c1nc(-c2ccc(F)cc2)oc1NCc1cccnc1	-	-	-
C[C@@H]1CCCCO[C@@H](CN(C)S(=O)(=O)c2ccc(F)cc2)[C@@H](C)CN([C@H](C)CO)C(=O)c2cc(NS(=O)(=O)c3ccc(Cl)cc3)ccc2O1	112	-	-
C[C@@H]1CCCCO[C@H](CN(C)S(=O)(=O)c2ccc(F)cc2)[C@@H](C)CN([C@H](C)CO)C(=O)c2cc(NS(=O)(=O)c3ccc(Cl)cc3)ccc2O1	-	.	.
C[C@H]1CC[C@@H]2[C@@H](C(=O)c3c(O)c([C@]4(O)CC[C@@H](O)[C@H]5O[C@H]54)cn(O)c3=O)[C@@H](C)C=C[C@H]2C1	120.0	-	-
C[C@@H]1CN([C@H](C)CO)C(=O)Cc2cc(NC(=O)CCCCCC(=O)Nc3ccccc3N)ccc2O[C@@H]1CN(C)CC1CCCCC1	133.4	-	.
COc1ccc(C2CC(=O)c3c(O)cc(O[C@@H]4O[C@H](CO[C@@H]5O[C@@H](C)[C@H](O)[C@@H](O)[C@H]5O)[C@@H](O)[C@H](O)[C@H]4O)cc3O2)cc1 (some centres undefined)	-	-	-
O=C(Nc1ccccc1)c1cc([N+](=O)[O-])ccc1NCc1cccnc1	-	-	-
